Active and inactive are the calls of the source. The calls were made as follows: active = hit-call score of the fitted dose curve at least 0.9, where 1 is the maximum; inactive = score below 0.9.
Experiments:
[1] = read-out: Cytochrome P450 (CYP1A1), CYP1A1 (gene 1543); experiment: LTEA_HepaRG_CYP1A1: Life Technologies and Expression Analysis (LTEA) Assay for Cytochrome P450 (CYP1A1) using HepaRG (AID 2283454); settings: mRNA level, 48 h; actives raise or lower the signal
Summary of the method: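 CYP1A1 transcript levels measured by Fluidigm qRT-PCR against three housekeeping genes, 48 h after chemical dosing of human HepaRG cells (highest concentration 100 uM, half-log steps, 0.5% DMSO vehicle). Gain or loss of signal fitted relative to DMSO.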

[2] = read-out: CFLAR gene, CFLAR (gene 8837); experiment: LTEA_HepaRG_CFLAR: Life Technologies and Expression Analysis (LTEA) Assay for CFLAR gene using HepaRG (AID 2283455); settings: mRNA level, 48 h; actives raise or lower the signal
Summary of the method: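 Differentiated HepaRG cells in serum-free induction medium were exposed 48 h in duplicate to eight half-log concentrations up to 100 uM in 0.5% DMSO; mRNA measured by TaqMan qRT-PCR, normalized to ACTB, GAPDH, POLR2A; bidirectional fitting versus DMSO.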

[3] = read-out: Forkhead box O1 (FOXO1), FOXO1 (gene 2308); experiment: LTEA_HepaRG_FOXO1: Life Technologies and Expression Analysis (LTEA) Assay for Forkhead box O1 (FOXO1) using HepaRG (AID 2283456); settings: mRNA level, 48 h; actives raise or lower the signal
Summary of the method: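 Differentiated HepaRG cells, in serum-free induction medium with 0.5% DMSO, exposed 48 h in duplicate to 8-point half-log series from 100 uM. FOXO1 mRNA measured by TaqMan qRT-PCR, normalized to ACTB, GAPDH, POLR2A; bidirectional fit versus DMSO.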

[4] = read-out: growth arrest and DNA damage 45 (GADD45A), GADD45A (gene 1647); experiment: LTEA_HepaRG_GADD45A: Life Technologies and Expression Analysis (LTEA) Assay for growth arrest and DNA damage 45 (GADD45A) using HepaRG (AID 2283458); settings: mRNA level, 48 h; actives raise or lower the signal
Summary of the method: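 Differentiated HepaRG cells exposed 48 h in serum-free induction medium to 8 concentrations, top 100 uM in half-log steps, 0.5% DMSO. GADD45A mRNA quantified by qRT-PCR, normalized to ACTB, GAPDH and POLR2A; bidirectional fit versus DMSO.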

[5] = read-out: Forkhead box O3 (FOXO3), FOXO3 (gene 2309); experiment: LTEA_HepaRG_FOXO3: Life Technologies and Expression Analysis (LTEA) Assay for Forkhead box O3 (FOXO3) using HepaRG (AID 2283459); settings: mRNA level, 48 h; actives raise or lower the signal
Summary of the method: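 Differentiated human HepaRG cells, 48 h post-plating, exposed in duplicate for 48 h in serum-free induction medium; 8-point half-log series from 100 uM in 0.5% DMSO. FOXO3 mRNA by TaqMan qRT-PCR, normalized to ACTB/GAPDH/POLR2A; bidirectional fit versus DMSO.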

[6] = read-out: ABC Transporter (ABCB1), ABCB1 (gene 5243); experiment: LTEA_HepaRG_ABCB1: Life Technologies and Expression Analysis (LTEA) Assay for ABC Transporter (ABCB1) using HepaRG (AID 2283460); settings: mRNA level, 48 h; actives raise or lower the signal
Summary of the method: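 HepaRG cells exposed in duplicate for 48 h in serum-free induction medium to eight half-log concentrations up to 100 uM in 0.5% DMSO. ABCB1 mRNA quantified by qRT-PCR, normalised to ACTB, GAPDH and POLR2A; fitted bidirectionally versus DMSO.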

[7] = read-out: growth arrest and DNA damage 45 (GADD45B), GADD45B (gene 4616); experiment: LTEA_HepaRG_GADD45B: Life Technologies and Expression Analysis (LTEA) Assay for growth arrest and DNA damage 45 (GADD45B) using HepaRG (AID 2283461); settings: mRNA level, 48 h; actives raise or lower the signal
Summary of the method: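 Transcript level quantified by Fluidigm TaqMan qRT-PCR with three housekeeping genes for normalization, analyzed for up- or down-regulation against 0.5% DMSO. HepaRG cultures dosed 48 h at eight half-log concentrations up to 100 uM, duplicates.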

[8] = read-out: ABC Transporter (ABCC3), ABCC3 (gene 8714); experiment: LTEA_HepaRG_ABCC3: Life Technologies and Expression Analysis (LTEA) Assay for ABC Transporter (ABCC3) using HepaRG (AID 2283462); settings: mRNA level, 48 h; actives raise or lower the signal
Summary of the method: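 Transcript level by TaqMan qRT-PCR, normalised to three housekeeping genes, fitted in both directions relative to vehicle. Chemicals tested in duplicate at eight half-log concentrations up to 100 uM for 48 h on HepaRG cells (0.5% DMSO).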

[9] = read-out: ABC Transporter (ABCB11), ABCB11 (gene 8647); experiment: LTEA_HepaRG_ABCB11: Life Technologies and Expression Analysis (LTEA) Assay for ABC Transporter (ABCB11) using HepaRG (AID 2283463); settings: mRNA level, 48 h; actives raise or lower the signal
Summary of the method: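 Differentiated human HepaRG cells in serum-free induction medium, dosed in duplicate for 48 h. Eight-point half-log series from 100 uM in 0.5% DMSO; ABCB11 mRNA by qRT-PCR, normalized to ACTB, GAPDH, POLR2A, fitted bidirectionally versus DMSO.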

[10] = CEETOX_H295R_TESTO: CeeTox H295R High-throughput Steroidogenesis Assay for Testosterone (TESTO) (AID 2283457); settings: actives raise or lower the signal
Summary of the method: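 Testosterone secreted into the medium over 48 h by H295R cells (maximum passage 10) was quantified by LC-MS/MS after MTBE extraction. Fitted in both directions against DMSO, with concentrations diluted until MTT viability was ≥70%.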

Measured: AC50

c1ccc2cc3ccccc3cc2c1
inactive: [2] | [3] | [4] | [5] | [6] | [7] | [8]
active: [1] 10.5 µM | [9] 71.7 µM

OCCNCCO
active: [9] 60.5 µM
inactive: [1] | [2] | [3] | [4] | [5] | [6] | [7] | [8]

OC[C@H]1O[C@@](CO)(O[C@H]2O[C@H](CO)[C@@H](O)[C@H](O)[C@H]2O)[C@@H](O)[C@@H]1O
inactive: [2] | [3] | [4] | [5] | [6] | [7] | [8] | [9]
active: [1] 67.1 µM

NC(=O)NN=Cc1ccc([N+](=O)[O-])o1
active: [1] 50 µM
inactive: [2] | [3] | [4] | [5] | [6] | [7] | [8] | [9]

c1ccc2ncccc2c1
inactive: [2] | [3] | [4] | [5] | [6] | [7] | [8] | [9]
active: [1] 83.2 µM

C=CN1CCCC1=O
inactive: [2] | [3] | [4] | [5] | [6] | [7] | [8] | [9]
active: [1] 50 µM

Cc1ccc(S(=O)(=O)NC(=O)NN2CCCCCC2)cc1
inactive: [2] | [3] | [4] | [5] | [7] | [8] | [9]
active: [6] 20.1 µM

C[C@]12C=CC(=O)C=C1CC[C@H]1[C@@H]3C[C@@H](O)[C@](O)(C(=O)CO)[C@@]3(C)C[C@H](O)[C@@]12F
active: [1] 50 µM
inactive: [2] | [3] | [4] | [5] | [6] | [7] | [8] | [9]

O=C1CN(N=Cc2ccc([N+](=O)[O-])o2)C(=O)N1
active: [4] 80.7 µM | [9] 27.7 µM
inactive: [1] | [2] | [3] | [5] | [6] | [7] | [8]

CCCCCCCC/C=C\CCCCCCCC(=O)OC[C@@H](O)[C@H]1OC[C@H](O)[C@H]1O
inactive: [1] | [2] | [3] | [4] | [5] | [6] | [7] | [8] | [9]

COS(C)(=O)=O
inactive: [1] | [2] | [3] | [4] | [5] | [6] | [7] | [8] | [9]

O=S(=O)(O)c1ccc(N=Nc2c(O)ccc3cc(S(=O)(=O)O)ccc23)cc1
inactive: [2] | [3] | [4] | [5] | [6] | [7] | [8] | [9]
active: [1] 50 µM

OCc1c[nH]c2ccccc12
inactive: [10]

OC(Cn1cncn1)(Cn1cncn1)c1ccc(F)cc1F
inactive: [1] | [2] | [3] | [4] | [5] | [6] | [7] | [8] | [9]

O=c1[nH]cnc2c1ncn2[C@H]1CC[C@@H](CO)O1
inactive: [1] | [2] | [3] | [4] | [5] | [6] | [7] | [8] | [9]

Cn1c(=O)c2[nH]cnc2n(C)c1=O
inactive: [1] | [2] | [3] | [4] | [5] | [6] | [7] | [8] | [9]

Cc1nccn1-c1ccc(Sc2cccc(C3(C(N)=O)CCOCC3)c2)cc1
active: [2] 28.3 µM | [3] 9.73 µM | [4] 10.9 µM | [6] 21 µM | [7] 27.3 µM | [8] 3.65 µM | [9] 9.74 µM
inactive: [1] | [5]

OCCOCCOCCO
active: [1] 84.1 µM | [6] 0.115 µM
inactive: [2] | [3] | [4] | [5] | [7] | [8] | [9]

— PubChem BioAssay (EPA / NIEHS)
